This note sets out measurements from PubChem BioAssay (NCATS).

One test relates to CRL-7250. Put plainly: Cytotoxic Profiling of Annotated Libraries Using Quantitative High-Throughput Screening (AID 1296008). For max response: % is set by controls: 0 for no effect and ±100 for the full control effect. Note: potency is the fitted concentration of half-maximal effect. The note with it: Five cell lines viability, CellTiter-Glo ATP luminescence, 48-72 h; max response: stronger effect = lower value. In short, it runs like this: (§1)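 Cytotoxicity was measured as CellTiter-Glo ATP luminescence, read after 10 min at room temperature. Compound treatment of the cells lasted 48 or 72 hr at 37 degrees Celsius in a qHTS format.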
In general terms: In ATP-based viability assays light output follows the ATP content of the culture.

The next test deals with HEK293. The test is described as above. The note with it: Five cell lines viability, CellTiter-Glo ATP luminescence, 48-72 h; max response: stronger effect = lower value. In short, it runs like this:
as §1

The subject of test [1] is HaCat. The test is described as above. Particulars: Five cell lines viability, CellTiter-Glo ATP luminescence, 48-72 h; max response: stronger effect = lower value. In short, it runs like this: as §1
The test system of another test is KB-3-1. The description is as above. Particulars: Five cell lines viability, CellTiter-Glo ATP luminescence, 48-72 h; max response: stronger effect = lower value. The gist of the method: as §1
Test [2] has as its system NIH3T3. The test is described as above. The note with it: Five cell lines viability, CellTiter-Glo ATP luminescence, 48-72 h; max response: stronger effect = lower value. The gist of the method: as §1
A further test concerns HEK293T. Put plainly: qHTS assay to identify novel small-molecules to repurpose for Merkel cell carcinoma treatment (AID 1296009). The note with it: MCC and control cell lines, CellTiter-Glo viability, 72 h; at 44.8 µM (top of the series) unless noted. In short, it runs like this: (§2)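 After compound transfer in DMSO, plates were kept 72 hr at 37 degree celsius. Luminescent ATP signal from CellTiter-Glo served as viability measure, normalized against DMSO and no-cell controls.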

In test [3] the test system is HACAT. The description is as above. Particulars: MCC and control cell lines, CellTiter-Glo viability, 72 h; at 44.8 µM (top of the series) unless noted. The gist of the method: as §2
Test [4] deals with NIH3T3. The test is described as above. The note with it: MCC and control cell lines, CellTiter-Glo viability, 72 h; at 44.8 µM (top of the series) unless noted. The gist of the method: as §2

Results filed as inconclusive are left out. Unmarked numbers belong to inactive results. The source made the active and inactive calls. Calls come from the whole dose curve; as a rule, active = well fitted inhibition curve with a large enough effect; inconclusive = small, poorly fitted or top-dose-only effect; inactive = flat fitted curve, though single readings scatter. Where a SMILES comes first, the peptide text is derived from it.
Note: nearly all actives have a fitted effect of over 60% in size.

With `c1ccc2c(Nc3nnc(-c4ccncc4)s3)cccc2c1`, the max response was 3.08% in the test with CRL-7250, -11.3% with HaCat [1], 9.81% in the test on KB-3-1 and -0.252% in the test on NIH3T3 [2]. Further, the compound was called inactive in the test on HEK293 and with HEK293T.

Take `COc1cc(C(CO)CO[C@@H]2O[C@H](CO)[C@@H](O)[C@H](O)[C@H]2O)ccc1O` (some centres not stated): the max response was -15.6% in the test on CRL-7250, -35.5% in the test with HaCat [1], 5.97% in the test with KB-3-1 and -7.99% with NIH3T3 [2]. Moreover, the outcome with HEK293 and in the test on HEK293T was inactive.

With `CC(=O)NC(Cc1ccccc1)C(=O)NC(C(=O)O)C(C)C` (stereo not drawn) (Ac-Phe-Val-OH; configuration not given here), the max response is -0.555% in the test with CRL-7250, -2.09% in the test on HaCat [1], 4.23% in the test on KB-3-1 and 4.03% in the test with NIH3T3 [2]. The compound was classed as inactive in the test with HEK293 and in the test on HEK293T.

For the compound `COC(=O)CCC1(C)C(C(C)(C)O)C(O)CC2(C)Oc3c(C)c4c(c(OC)c3CC21)C(=O)OC4` (configuration not stated), the max response in the test with CRL-7250 is -9.47%; in the test on HaCat [1], -0.542%; with KB-3-1, 5%; in the test on NIH3T3 [2], -1.25%. Further, the compound was called inactive in the test on HEK293. Moreover, in the test with HEK293T, the outcome is “inactive [at 17.4 µM]”.

As to `CC(C)c1ccc2c(c1)CCC1[C@](C)(C(=O)O)CCC[C@]21C` (some centres not stated), the result with CRL-7250, with HaCat [1], in the test with NIH3T3 [2], in the test with HACAT [3] and with NIH3T3 [4] was inactive. For the same compound, the max response in the test on HEK293 is 2.37%; with KB-3-1, -0.955%.

Consider `CC1=C(CCC(C)O[C@@H]2O[C@H](CO)[C@@H](O)[C@H](O)[C@H]2O)C(C)(C)CC(O)C1` (some centres not stated), for which the max response in the test with CRL-7250 was -1.39%; in the test with HEK293 it was 1.2%; with HaCat [1] it was -0.421%; in the test with KB-3-1, 1.93%. The result in the test on NIH3T3 [2] and in the test with NIH3T3 [4] was inactive.

For `FC(F)(F)c1nnc2c(Sc3ccccc3)nc3ccc(Cl)cc3n12`, the Potency was 3.66 µM (active) in the test on CRL-7250, 5.8 µM (active) in the test on HEK293, 4.61 µM (active) in the test with HaCat [1] and 5.17 µM (active) in the test with KB-3-1. Also, the result with NIH3T3 [2] and in the test on NIH3T3 [4] was inactive.

Turning to `CC(/C=C/C=C(\C)C(=O)O[C@@H]1O[C@H](CO[C@@H]2O[C@H](CO)[C@@H](O)[C@H](O)[C@H]2O)[C@@H](O)[C@H](O)[C@H]1O)=C\C=C\C=C(C)\C=C\C=C(/C)C(=O)O[C@@H]1C[C@](O)(C(=O)O)C[C@@H](O)[C@H]1OC(=O)/C=C/c1ccc(O)c(O)c1`, the max response is -12.4% in the test on CRL-7250, 2.1% in the test with HEK293, 1.58% with HaCat [1] and 5.86% in the test with KB-3-1. In addition, in the test on NIH3T3 [2], the outcome was inactive. Moreover, the outcome in the test with NIH3T3 [4] was “inactive [at 9.27 µM]”.

For `CC1=C2CC(=O)C(C)CC/C=C(\C)CC2(O)OC1=O` (configuration not stated), the max response is -4.8% in the test with CRL-7250, 0.476% with HEK293, 2.42% in the test on HaCat [1] and 3.81% in the test with KB-3-1. Also, the outcome in the test on NIH3T3 [2] and in the test with NIH3T3 [4] was inactive.

`COc1cc(Cc2cnc(N)nc2N)c(C(C)C)cc1OC`: the max response is -4.26% with CRL-7250, -0.359% with HaCat [1], 4.42% in the test with KB-3-1 and 3.87% in the test on NIH3T3 [2]. Moreover, the compound was classed as inactive in the test on HEK293 and in the test on HEK293T.

As for `CC1OC(OC2C(OC3C(O[C@H]4CC[C@@]5(C)C(CC[C@]6(C)C5CC=C5C7CC(C)(C)CC(O)[C@]7(C)CC[C@]56C)C4(C)C)OC(C(=O)O)C(O)C3O)OCC(O)C2O)C(O)C(O)C1O` (some centres not stated), the compound was classed as inactive in the test on CRL-7250 and with NIH3T3 [2]. The results for the max response with HEK293, with HaCat [1] and in the test with KB-3-1 were 4.82%, -11.3% and 9.21%, respectively. Further, the outcome with NIH3T3 [4] was “inactive [at 9.27 µM]”.

As to `Cn1nccc1-c1ccccc1Oc1ccc(S(=O)(=O)Nc2nccs2)cc1C#N`, the compound was classed as inactive in the test with CRL-7250, in the test with HEK293 and with HEK293T. In addition, the max response was -17.4% with HaCat [1], 2.49% in the test on KB-3-1 and 0.589% in the test on NIH3T3 [2].

Consider `C[C@@H]1C[C@@H](O)[C@@]23CO[C@]2(CO)CCC[C@@H]3[C@@]12C[C@@H](c1ccoc1)OC2=O`, for which the max response in the test on CRL-7250 was -8.12%; in the test with HEK293 it was 2.85%; in the test on HaCat [1], -3.9%; with KB-3-1 it was 7.05%. The compound was called inactive in the test with NIH3T3 [2] and in the test with NIH3T3 [4].

`CN(C)CC(c1ccc(O)cc1)C1(O)CCCCC1` (configuration not stated): the results for the max response in the test on CRL-7250, with HEK293 and in the test with HaCat [1] were 2.79%, 2.78% and -0.565%, respectively. Further, the outcome in the test with KB-3-1, with NIH3T3 [2] and in the test with NIH3T3 [4] was inactive.

`C[C@H]1[C@H](C)CC[C@]2(C(=O)O)CC[C@]3(C)C(=CCC4[C@@]5(C)C[C@@H](O)[C@H](O)C(C)(C)C5CC[C@]43C)[C@H]12` (some centres not stated): the compound was classed as inactive in the test on CRL-7250 and with NIH3T3 [2]. The values for the max response in the test with HEK293, in the test with HaCat [1] and with KB-3-1 were 3.03%, -6.87% and -2.55%, respectively. In addition, the outcome in the test on NIH3T3 [4] was “inactive [at 17.4 µM]”.

As for `O=C(/C=C/c1ccc(O)c(O)c1)O[C@H]1[C@H](OC2CCCCC2O)O[C@H](CO)[C@@H](O)[C@@H]1O` (some centres not stated), the max response with CRL-7250 is -3.22%; in the test with HEK293 it was -0.453%; in the test with HaCat [1], -16.7%; with KB-3-1 it was -3.21%. The compound was classed as inactive in the test with NIH3T3 [2]. Besides, the outcome in the test with NIH3T3 [4] is “inactive [at 17.4 µM]”.

As for `CC(O)C1NC(=O)C2CCCN2C1=O` (configuration not stated), the values for the max response with CRL-7250, in the test with HaCat [1] and in the test on NIH3T3 [2] were 3.11%, -1.16% and -1.84%, respectively. For the same compound, the call in the test on HEK293 and in the test on KB-3-1 was inactive. Besides, in the test with HEK293T, the outcome was “inactive [at 92 µM]”.

As to `C/C=C(/C)C(=O)OC1C2OC2C2(CO2)C2C3OC(=O)C(C)C3CCC12C` (configuration not stated), the max response with CRL-7250 was -1.71%; in the test with HaCat [1], 3.73%; in the test on KB-3-1 it was 9.88%; with NIH3T3 [2], -1.74%. In addition, the result in the test with HEK293 and in the test with HEK293T was inactive.

For the compound `Cc1ccc(Cl)cc1N(CC(=O)Nc1c(F)cccc1F)S(C)(=O)=O`, the max response is -3.38% in the test on CRL-7250, -7.88% in the test with HEK293, -2.84% in the test with HaCat [1] and 5.59% in the test on KB-3-1. The compound was called inactive in the test with NIH3T3 [2] and in the test on NIH3T3 [4].

On to `NC(Cc1c[nH]c2ccc(O)cc12)C(=O)O` (configuration not stated), for which the max response in the test with CRL-7250 is -7.16%; with HEK293, -8.59%; in the test on HaCat [1] it was 0.887%. Further, the compound was classed as inactive in the test with KB-3-1, in the test with NIH3T3 [2] and in the test with NIH3T3 [4].

As for `C=CC1(C)C=C2CC[C@H]3[C@@](C)(C(=O)O)CCC[C@]3(C)C2CC1` (some centres not stated), the max response in the test with CRL-7250 was -9.61%; in the test on HEK293, 2.61%; in the test with HaCat [1], 3.4%; with KB-3-1, 5.04%. In addition, the outcome in the test with NIH3T3 [2] and with NIH3T3 [4] was inactive.

For the compound `Cc1ccccc1NC(=O)Nc1ccc(CN2C(=O)N([C@@H](CC(C)C)C(=O)N[C@@H](CC(=O)O)c3ccccc3)C(=O)C2(C)C)cc1`, the max response is -13.5% in the test with CRL-7250, 3.16% with HaCat [1] and -0.819% in the test with NIH3T3 [2]. In addition, the compound was called inactive in the test on HEK293, in the test on KB-3-1 and with HEK293T.

On to `Cc1onc(-c2c(Cl)cccc2Cl)c1CC(=O)NCc1ccc(OCC(F)(F)F)nc1`, for which the values for the max response in the test with CRL-7250, with HEK293 and in the test on HaCat [1] were 0.479%, -15.1% and 1.93%, respectively. For the same compound, the compound was classed as inactive with KB-3-1, with NIH3T3 [2] and in the test on NIH3T3 [4].

For `O=C(NC1Cc2ccccc2N(C[C@@H](O)CO)C1=O)c1cc2cc(Cl)sc2[nH]1` (some centres not stated), the max response with CRL-7250 was -1.76%; in the test on HaCat [1], -0.0172%; in the test on KB-3-1, 3.62%. Besides, the Potency in the test with HEK293 was 16.4 µM (active). Besides, the compound was classed as inactive in the test with NIH3T3 [2] and in the test on NIH3T3 [4].

Regarding `C/C=C(\C)C(=O)OC1C(C)C2(O)C3C=C(C)C(=O)C3CC(CO)=CC2C2C(C)(C)C12OC(C)=O` (configuration not stated), the max response was -31.4% in the test on CRL-7250, -25.8% in the test with HEK293, 4.78% in the test on HaCat [1] and 2.42% in the test with KB-3-1. For the same compound, the result in the test on NIH3T3 [2] was inactive. Also, the outcome in the test with NIH3T3 [4] is “inactive [at 17.4 µM]”.

Regarding `CC(C)(OC1OC(CO)C(O)C(O)C1O)C1CCC(O)(CO)C2CC(=O)C(C)(O)C2C1` (configuration not stated), the outcome in the test with CRL-7250 and in the test with NIH3T3 [2] was inactive. For the same compound, the max response with HEK293 was -8.37%; in the test on HaCat [1], 0.066%; with KB-3-1 it was 2.59%. Also, the outcome with NIH3T3 [4] is “inactive [at 17.4 µM]”.
